Results: PubChem BioAssay AID493240 (Broad Institute, 2011)
Out of some 1,300 compounds screened, about 270 (21%) were called active. These entries were drawn from the full list. Entries with a potency or affinity are not part of this list. Values without a mark were called inactive. No rule for the calls is given here.

assay: cytotoxicity in parental SK-MEL-5 melanoma cells – cell-based, CellTiter-Glo, cherry-picked, set 3, orthogonal assay for MITF inhibitor project, dose response (AID 493240); conditions: SK-MEL-5 viability, ATP luminescence (CellTiter-Glo), 24 h; series mostly up to 35 µM; activity change, negative = viability loss: at the top concentration

Question: For Cc1ccc(-c2nc(-c3ccncc3)no2)cc1C, which “activity change, negative = viability loss” value is on record?
Answer: -17.9%

Question: For CCOc1ccc(NC(=O)c2ccc3snnc3c2)cc1, which “activity change, negative = viability loss” value is on record?
Answer: -0.311%

Question: Which “activity change, negative = viability loss” value does the source give for Nc1ccccc1SC1CC(=O)N(c2ccc3c(c2)OCCO3)C1=O (stereo not given) here?
Answer: -5.81%

Question: With O=C(Nc1ccc([N+](=O)[O-])cc1)c1ccccc1 as the compound, how does the “activity change, negative = viability loss” value read?
Answer: 6.09%

Question: For O=C(O)c1ccc(C(=O)Nc2ccc(F)cc2)cc1, which “activity change, negative = viability loss” value is on record?
Answer: -7.29%

Question: For COc1ccc2c(C)nc(Nc3nc(-c4ccccc4)cc(=O)[nH]3)nc2c1, which “activity change, negative = viability loss” value is on record?
Answer: -25.4%

Question: For O=C(Cn1cc(/C=C\[N+](=O)[O-])c2ccccc21)Nc1ccccc1, which “activity change, negative = viability loss” value is on record?
Answer: -48.7%

Question: With Oc1cc(NCc2cccnc2)ccc1-c1nc2ccccc2o1 as the compound, how does the “activity change, negative = viability loss” value read?
Answer: -11.7%

Question: With NCCN1C(=O)S/C(=C\c2ccc3c(c2)OCO3)C1=O as the compound, how does the “activity change, negative = viability loss” value read?
Answer: -12.1%

Question: With O=C(COC(=O)C1=COCCO1)Nc1c(F)cccc1F as the compound, how does the “activity change, negative = viability loss” value read?
Answer: 6.41%

Question: Which “activity change, negative = viability loss” value does the source give for O=C(C[n+]1cccc2ccccc21)c1ccc([N+](=O)[O-])cc1 here?
Answer: -22.8%

Question: For N=c1n(CC(=O)c2ccc([N+](=O)[O-])cc2)c2ccccc2n1Cc1ccccc1, which “activity change, negative = viability loss” value is on record?
Answer: -17.9%

Question: For Cc1ccccc1Cn1c(=N)n(CC(=O)c2ccc([N+](=O)[O-])cc2)c2ccccc21, which “activity change, negative = viability loss” value is on record?
Answer: -79.6%

Question: For N=c1n(CC(=O)c2ccc([N+](=O)[O-])cc2)c2ccccc2n1Cc1ccccc1Cl, which “activity change, negative = viability loss” value is on record?
Answer: -29.3%

Question: With CC(NC(=O)C12CC3CC(CC(C3)C1)C2)C(=O)NN=Cc1ccc([N+](=O)[O-])o1 (stereo not given) as the compound, how does the “activity change, negative = viability loss” value read?
Answer: -22%

Question: For Cc1ccc(-n2nnnc2Sc2nc([N+](=O)[O-])nn2C)c(C)c1, which “activity change, negative = viability loss” value is on record?
Answer: -15.4%

Question: With O=C(O)c1cccc(COc2ccccc2Cl)c1 as the compound, how does the “activity change, negative = viability loss” value read?
Answer: -19.5%

Question: Which “activity change, negative = viability loss” value does the source give for COc1ccc(O)c(/C=N/NC(=O)c2ccc(CSc3nc(C)cc(C)n3)cc2)c1 here?
Answer: -14.4%

Question: With O=C(COc1ccc2c(c1)CCC2)N1CCc2ccccc21 as the compound, how does the “activity change, negative = viability loss” value read?
Answer: -5.75%

Question: With O=S(=O)(c1ccc(F)cc1)c1snnc1-c1ccccc1 as the compound, how does the “activity change, negative = viability loss” value read?
Answer: -23.4%

Question: With CCOc1ccc2nc(C)cc(Nc3cccc([N+](=O)[O-])c3)c2c1 as the compound, how does the “activity change, negative = viability loss” value read?
Answer: -33.6%

Question: With COC(=O)c1ccc(Nc2cc(C)nc3ccc(C)cc23)cc1 as the compound, how does the “activity change, negative = viability loss” value read?
Answer: -11.8%

Question: Which “activity change, negative = viability loss” value does the source give for COc1ccc(NC(=O)CCC(=O)N/N=C/c2ccc([N+](=O)[O-])s2)cc1 here?
Answer: -48.4%

Question: For COc1ccc(NC(C)C(=O)N/N=C/c2ccc([N+](=O)[O-])s2)cc1 (stereo not given), which “activity change, negative = viability loss” value is on record?
Answer: -41.7%

Question: With O=[N+]([O-])c1c(NCCCO)cc(Sc2ccc(Cl)cc2)c2nonc12 as the compound, how does the “activity change, negative = viability loss” value read?
Answer: -31.4%

Question: Which “activity change, negative = viability loss” value does the source give for O=C(NCc1ccccc1)C(=O)Nc1cccc(C(=O)O)c1 here?
Answer: -1.43%

Question: With O=C(NC1CCCCC1)C(c1cccnc1)N(C(=O)CCl)c1ccc(F)cc1 (stereo not given) as the compound, how does the “activity change, negative = viability loss” value read?
Answer: -20.8%

Question: For O=C(c1cc2ccccc2oc1=O)N(Cc1ccccc1)C1CCS(=O)(=O)C1 (stereo not given), which “activity change, negative = viability loss” value is on record?
Answer: 4.69%

Question: For O=C(NC1CCCCC1)C(c1cccnc1)N(C(=O)CCl)c1cccc(Cl)c1 (stereo not given), which “activity change, negative = viability loss” value is on record?
Answer: -3.27%

Question: For CC(=O)NC1=C(N(C)C2CCS(=O)(=O)C2)C(=O)c2ccccc2C1=O (stereo not given), which “activity change, negative = viability loss” value is on record?
Answer: -33.7%
